# Bioassay records deposited in PubChem BioAssay by National Center for Advancing Translational Sciences (NCATS).
# Gal4-VP16 FLuc: VP16 counterscreen qHTS for inhibitors of ROR gamma transcriptional activity. Drosophila S2 Gal4-VP16 UAS-luciferase, luminescence, 20 h. Potency, µM (top dose mostly 53.6 µM), without a hit: at the top dose activity, negative = inhibition, actives largely listed as inhibitors. 310,000 tested, 3.5% active. AID 2546, 2010;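 note: Gal4-VP16 expression switched on by copper sulfate through the metallothionein promoter; % is set by controls: 0 for no effect and ±100 for the full control effect; nearly all actives have a fitted effect of over 50% in size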
# GLP-1R agonist: qHTS of GLP-1 Receptor Agonists; AID 624172, 2012; Potency, µM (highest dose often 45.6 µM), for the others: top-dose activation, actives largely listed as activators; 380,000 tested, 0.007% active; Glucagon-like peptide 1 receptor (Homo sapiens), P43220; HEK293 GLP-1R CRE-luciferase, luminescence, 4-6 h; cells express a hypersensitive GLP-1R form; note: % of control where 0% means no effect
# RORg inh: qHTS for inhibitors of ROR gamma transcriptional activity | Nuclear receptor ROR-gamma (Mus musculus), P51450 | Drosophila S2 Gal4-RORgamma UAS-luciferase reporter, 20 h | Potency, µM (doses to about 53.6 µM), for the others: at the top dose activity change, negative = inhibition, most hits filed as inhibitors | 310,000 tested, 5.4% active | AID 2551, 2010; note: % is set by controls: 0 for no effect and ±100 for the full control effect; nearly all actives have a fitted effect of over 60% in size
# Target sequence (P51450 whole entry, looked up, the tested form may be a part): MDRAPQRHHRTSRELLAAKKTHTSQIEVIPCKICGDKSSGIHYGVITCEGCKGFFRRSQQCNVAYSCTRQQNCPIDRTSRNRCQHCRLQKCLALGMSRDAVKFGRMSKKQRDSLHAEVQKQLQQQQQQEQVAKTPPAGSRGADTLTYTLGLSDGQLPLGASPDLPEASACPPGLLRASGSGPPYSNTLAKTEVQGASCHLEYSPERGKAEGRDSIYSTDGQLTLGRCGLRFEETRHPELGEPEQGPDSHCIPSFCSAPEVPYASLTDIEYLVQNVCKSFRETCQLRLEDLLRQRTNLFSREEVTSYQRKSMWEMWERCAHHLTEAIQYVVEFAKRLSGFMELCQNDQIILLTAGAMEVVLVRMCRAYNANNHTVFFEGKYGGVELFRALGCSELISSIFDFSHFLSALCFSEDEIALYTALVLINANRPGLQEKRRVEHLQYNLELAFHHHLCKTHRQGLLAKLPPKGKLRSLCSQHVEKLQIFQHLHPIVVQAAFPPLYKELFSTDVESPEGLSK
#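 Luciferase reporter read in Schneider cells carrying Gal4-RORγ (mouse) and UAS-Photinus luciferase; cells given compound 1 h before 700 uM copper sulfate induction, then incubated 20 h at ambient temperature.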
# GLP-1R inv ag: qHTS of GLP-1 Receptor Inverse Agonists (Inhibition Mode); Potency, µM (titrated, usually from 38.3 µM), for the others: at the top dose activity change, negative = inhibition, actives largely listed as inhibitors; 410,000 tested, 1.6% active; HEK293 GLP-1R CRE-luciferase, luminescence, 24 h; GLP-1R form is constitutively active; Glucagon-like peptide 1 receptor (Homo sapiens), P43220; AID 624417, 2012; note: % is set by controls: 0 for no effect and ±100 for the full control effect; nearly all actives have a fitted effect of over 55% in size
#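 Cells are plated, allowed 12 hours at 37 deg C, then treated with compounds for 24 hr before luciferase detection reagent is added and luminescence is read after 12 min at room temperature. The HEK293 line carries constitutively active GLP-1R with a cAMP-responsive reporter.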
# HEK293 tox: qHTS of GLP-1 Receptor Inverse Agonists: Cytotox Screen; Potency, µM (top dose mostly 38.3 µM), inactives show top-dose activity change, negative = inhibition, hits mostly inhibitors; HEK293 cAMP-luciferase reporter cells, luminescence, 24 h; 410,000 tested, 0.13% active;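 note: loss of luciferase light is scored as toxicity; % is set by controls: 0 for no effect and ±100 for the full control effect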
#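 Luminescence readout: signal drop marks cytotoxicity. Plated cells grew 12 h at 37 °C, 5% CO2, received 23 nL compound for 24 h, then got luciferase reagent, read after 12 min at RT.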
# Active calls of the source: *; ? = inconclusive; nt = no result shown; [ ] = another dose, or the depositor's remark. This is a sample that favours compounds with a hit; in the whole collection about 5.9% have one here. Calls come from the whole dose curve; as a rule, active = well fitted curve in the direction sought with a large enough effect; inconclusive = small, poorly fitted or top-dose-only effect, or another doubt; inactive = no such curve, though single readings can be large; an effect the other way counts as inactive or inconclusive. Potency is the fitted concentration of half-maximal effect.
SMILES,Gal4-VP16 FLuc,GLP-1R agonist,RORg inh,GLP-1R inv ag,HEK293 tox
O=S(=O)(c1ccc(Br)s1)N1CCC(Cc2ccccc2)CC1,-11.4%,-5.0%,12.6µM*,0.0%,25.1%
CCCCC1CCC(C(=O)N2CC(=O)Nc3ccc(F)cc3C2c2ccc(F)cc2)CC1 (stereo not given),nt,nt,nt,?,-14.3%
c1ccc(CNc2ccc3ccccc3n2)nc1,?,3.2%,10µM*,0.0%,2.9%
Cc1[nH]n(C(N)=S)c(=O)c1N=Nc1cccc([N+](=O)[O-])c1C,nt,-6.4%,nt,16.0%,-20.0%
COc1ccc(CNc2nc3ccccc3n2CCN2CCCCC2)cc1,-5.0%,13.9%,15.8µM*,10µM*,?
N#Cc1ccc(CN2CCC3(CC2)CCN(S(=O)(=O)c2ccccc2)CC3)cc1,-24.7%,nt,-12.0%,nt,nt
Clc1ccc(-c2cc(CN3CCCCC3)no2)cc1Cl,-3.6%,16.0%,7.2%,10µM*,1.7%
COc1cc2c(cc1OC)CN(c1ccc([N+](=O)[O-])cc1Cl)CC2,17.8µM*,13.7%,?,?,-11.7%
COc1ccccc1N1CCN(C(=O)Cn2ncc3c(=O)oc4ccccc4c32)CC1,nt,-2.0%,nt,-27.4%,-7.3%
Cc1nn(Cc2cccc(C(=O)NC3CCCCC3)c2)c(C)c1Cl,1.8%,2.5%,5.5%,10µM*,14.4%
Cc1ccc(C(C(=O)NCc2ccco2)N(C(=O)CNC(=O)c2cccs2)c2c(C)cccc2C)cc1 (stereo not given),15.8µM*,6.8%,?,-29.9%,-7.0%
OC(CNCCNc1ncccc1C(F)(F)F)Cn1ccc2ccccc21 (stereo not given),-8.4%,21.6%,7.8%,10µM*,-5.4%
O=C(Cn1cncn1)N/N=C/c1cc([N+](=O)[O-])ccc1O,-15.0%,-6.2%,8.91µM*,-11.1%,-19.3%
CC(=O)c1ccc(N2CCN(C(=S)Nc3cc(C)ccc3C)CC2)cc1,?,-10.3%,?,3.1%,-9.3%
Cc1ccccc1-c1cc(-c2ccccc2O)n[nH]1,?,5.0%,5.62µM*,?,?
NC(=S)n1[nH]c(-c2ccc([N+](=O)[O-])cc2)c(N=Nc2ccccc2[N+](=O)[O-])c1=O,-13.2%,-6.3%,?,12.6%,3.7%
Cc1cccc(COC[C@H](Cc2ccccc2)N2CCN(C(=O)c3cc(Cl)cc(Cl)c3)CCC2=O)c1,nt,-2.4%,nt,11.2µM*,?
Cc1cc(C)n(-c2nnc(NC(C)(C)C)nn2)n1,-3.7%,0.8%,-6.9%,8.7%,-12.2%
C/C(CC(=O)c1ccccc1)=N\NC(=O)CC#N,?,-6.4%,3.98µM*,2.2%,-15.7%
Cc1ccccc1C(=O)Nc1nnc(CC(=O)N/N=C/c2ccco2)s1,-1.1%,9.4%,-1.1%,-7.0%,28.0%
N#CCCn1cnc2c1NC=NC2Cl (stereo not given),-0.2%,nt,-2.0%,nt,nt
O=C(N/N=C/C=C\c1ccccc1)c1cnccn1,-18.5%,8.7%,-4.7%,6.5%,3.8%
O=[N+]([O-])c1ccccc1NC(=S)N/N=C/c1ccc(O)c(O)c1,?,13.3%,10µM*,40.3%,-26.6%
Cc1ccc(O)c(CNc2cnc3ccccc3c2)c1,17.3%,-5.1%,6.6%[1.91 µM],?,-5.5%
Nc1ccc(Nc2nc3ccccc3[nH]2)cc1,-21.7%,-1.1%,14.9%,31.5%,-7.0%
SMILES,Gal4-VP16 FLuc,GLP-1R agonist,RORg inh,GLP-1R inv ag,HEK293 tox
O=C(CCl)Nc1cccc(-c2cnc3ccccc3n2)c1,-8.1%,-0.5%,6.3%,8.91µM*,?
O=C(N/N=C/c1cc([N+](=O)[O-])cc([N+](=O)[O-])c1O)/C(=C\c1cccs1)NC(=O)c1ccccc1,?,-0.9%,11.2µM*,20.5%,0.4%
O=C(c1ccccc1)c1coc2c1C(=O)c1ccccc1C2=O,?,0.4%,17.8µM*,25.3%,-3.4%
COC(=O)c1ccc(Nc2nc(-c3ccccc3Cl)nc3ccccc23)cc1,nt,nt,nt,?,-20.2%
O=C1C[C@@H](O)[C@@H](O)[C@@H]2[C@H]3C(=O)N(c4ccc(F)cc4F)C(=O)[C@@H]3CC[C@H]12,-0.4%[10 µM],nt,-3.8%[10 µM],nt,nt
CCc1ccc2occ(CC(=O)Nc3ccc(C)c(C)c3)c2c1,nt,nt,nt,?,11.5%
O=CN/C=C/c1cc(O)ccc1O,15.8µM*,-1.6%,11.2µM*,7.1%,-9.5%
Cc1cc(CC(C)C)n(-c2nc3ccccc3c(=O)n2OCC(N)=O)n1,5.62µM*,0.1%,2.24µM*,-22.1%,-21.1%
COc1cc2c(cc1OC)C(C)N(C(=O)c1cc3c(=O)oc4ccc(C)cc4c3s1)CC2 (stereo not given),-21.5%,1.2%,10µM*,4.2%,-5.6%
Cn1c(=S)c2[nH]c(SCCN)nc2n(C)c1=O,nt,-3.5%,nt,?,3.16µM*
O=C(N/N=C\c1ccccn1)C1COc2cc3ccccc3cc2O1 (stereo not given),?,-14.7%,4.47µM*,?,?
CNC(=S)N/N=C(\C)c1ccc2c(c1)OCO2,?,1.9%,7.08µM*,10µM*,?
